# Source: PubChem BioAssay (EPA / NIEHS)
# Inconclusive results are not listed. Active and inactive are the calls of the source. How the source made its calls: active means hit-call score of the fitted dose curve at least 0.9, where 1 is the maximum; inconclusive means response in the unintended direction; inactive means score below 0.9.
# What was measured:
# [1] = target: rat Mineralocorticoid Receptor (MR), Nr3c2 (gene 25672) (UniProt P22199); assay: NVS_NR_rMR: NovaScreen (NVS) Nuclear Receptor Binding Assay for rat Mineralocorticoid Receptor (MR) (AID 2283355)
# Outline: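 Single-concentration duplicate screen (25 uM) of radioligand binding in adrenalectomized rat brain supernatant; scintillation detection 24 h after dosing. Positive and negative controls ran on each plate, and confirmed actives went to concentration-response.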
# [2] = target: PGR (gene 5241) (UniProt P06401); assay: NVS_NR_hPR: NovaScreen (NVS) Nuclear Receptor Binding Assay for human Progestron Receptor (PR) (AID 2283360);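 further: active means loss of bound radioligand signal versus DMSO baseline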
# Outline: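 Cell-free radioligand binding using receptor protein extracted from T47D cells, read by scintillation counting 18 hours after dosing. Loss of signal relative to DMSO baseline indicates displacement; primary screen single concentration 25 uM in duplicate, actives followed in concentration series.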
# [3] = target: Androgen Receptor/SRC-1 Co-activator, AR (gene 367) (UniProt P10275); assay: OT_AR_ARSRC1_0960: Odyssey Thera (OT) 16-hour HEK293T Protein-Complementation Assay for Androgen Receptor/SRC-1 Co-activator (AID 2283353);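 further: actives raise the signal above DMSO so potency reflects increased AR and SRC-1 complex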
# Outline: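 Endpoint is gain-of-signal N/C fluorescence ratio in the 488 nm channel versus DMSO, from at least 400 cells per image, measured 16 h post-dosing. Cells: HEK293T stably carrying split-Venus AR/SRC-1 complementation constructs.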
# [4] = target: Androgen Receptor/SRC-1 Co-activator, AR (gene 367) (UniProt P10275); assay: OT_AR_ARSRC1_0480: Odyssey Thera (OT) 8-hour HEK293T Protein-Complementation Assay for Androgen Receptor/SRC-1 Co-activator (AID 2283354);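 further: hits raise the complementation signal above DMSO so AC50 marks enhancers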
# Outline: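 After 8 h dosing, stably expressing HEK293T cells with split-Venus AR/SRC-1 fusions were imaged (488, 635nm). The 488nm N/C ratio per image gave the endpoint, analysed in the positive direction against DMSO.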
# [5] = target: Estrogen receptor beta (Homo sapiens) (UniProt Q92731); assay: OT_ER_ERbERb_0480: Odyssey Thera (OT) 8-hour HEK293T Protein-Complementation Assay for Estrogen Receptor-beta/-beta Homodimer (AID 2283357);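 further: active means signal gain over DMSO baseline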
# Outline: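 Fluorescence gain from complemented reporter fragments on ER-beta LBD homodimer in HEK293T was quantified against DMSO controls after 8 h treatment, fixation in 4% formaldehyde and Draq5 staining.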
# [6] = target: Retinoic acid receptor alpha (Homo sapiens) (UniProt P10276); assay: NVS_NR_hRAR_Antagonist: NovaScreen (NVS) Nuclear Receptor Binding Assay for human Retinoic Acid Alpha Receptor Antagonism (RAR) (AID 2283358)
# Outline: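 Chemicals were first tested in duplicate at 25 uM, then actives in concentration series, in a cell-free TR-FRET antagonist binding format. Measurements were taken 2 hours after dosing and loss of signal was evaluated against DMSO controls.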
# [7] = target: Estrogen receptor (Homo sapiens) (UniProt P03372); assay: OT_ER_ERaERa_0480: Odyssey Thera (OT) 8-hour HEK293T Protein-Complementation Assay for Estrogen Receptor-alpha/-alpha Homodimer (AID 2283351);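 further: rise in fluorescence from reassembled reporter fragments on ERα LBD homodimer in nucleus or whole cell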
# Outline: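 HEK293T cells stably expressing a PCA pair of ER alpha LBD (residues 310-547) were dosed for 8 hours. The gain in fluorescence intensity, nuclear for agonists and whole-cell for antagonists, was measured by laser scanning cytometry against DMSO vehicle.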
# [8] = target: T1, Estrogen receptor (Homo sapiens) + Estrogen receptor beta (Homo sapiens) (UniProt P03372+Q92731); assay: OT_ER_ERaERb_1440: Odyssey Thera (OT) 24-hour HEK293T Protein-Complementation Assay for Estrogen Receptor-alpha/-beta Homodimer (AID 2283356);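 further: heteromer of ER alpha and ER beta binding domains; hits raise reporter fluorescence and both agonists and antagonists give an increase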
# Outline: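 HEK293T cells stably expressing a PCA pair of ERα LBD (aa 310-547) and ERβ LBD (aa 263-489) were dosed for 24 h. Fluorescence intensity increase versus DMSO vehicle was fitted as gain-of-signal.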
# [9] = target: T1, Estrogen receptor (Homo sapiens) + Estrogen receptor beta (Homo sapiens); assay: OT_ER_ERaERb_0480: Odyssey Thera (OT) 8-hour HEK293T Protein-Complementation Assay for Estrogen Receptor-alpha/-beta Heterodimer (AID 2283352)
# Outline: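 HEK293T cells expressing ER-alpha/ER-beta LBD fusions to complementary reporter fragments were dosed with compound for 8 hours. Heterodimer formation was read as increased nuclear (agonist) or nuclear plus cytoplasmic (antagonist) mean fluorescence intensity versus DMSO vehicle.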
# [10] = target: human Peroxisome Proliferator-activated Receptor alpha (PPARa), PPARA (gene 5465) (UniProt Q07869); assay: NVS_NR_hPPARa: NovaScreen (NVS) Nuclear Receptor Binding Assay for human Peroxisome Proliferator-activated Receptor alpha (PPARa) (AID 2283359);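 further: activity means loss of TR-FRET signal versus DMSO baseline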
# Outline: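 One-hour incubation, cell-free extracted protein, TR-FRET binding readout; signal loss vs DMSO scored. Screen: 25 uM duplicates, confirmatory dose series for actives.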
# Estrogen receptor beta (Homo sapiens), sequence (Q92731 whole entry, looked up, the tested form may be a part): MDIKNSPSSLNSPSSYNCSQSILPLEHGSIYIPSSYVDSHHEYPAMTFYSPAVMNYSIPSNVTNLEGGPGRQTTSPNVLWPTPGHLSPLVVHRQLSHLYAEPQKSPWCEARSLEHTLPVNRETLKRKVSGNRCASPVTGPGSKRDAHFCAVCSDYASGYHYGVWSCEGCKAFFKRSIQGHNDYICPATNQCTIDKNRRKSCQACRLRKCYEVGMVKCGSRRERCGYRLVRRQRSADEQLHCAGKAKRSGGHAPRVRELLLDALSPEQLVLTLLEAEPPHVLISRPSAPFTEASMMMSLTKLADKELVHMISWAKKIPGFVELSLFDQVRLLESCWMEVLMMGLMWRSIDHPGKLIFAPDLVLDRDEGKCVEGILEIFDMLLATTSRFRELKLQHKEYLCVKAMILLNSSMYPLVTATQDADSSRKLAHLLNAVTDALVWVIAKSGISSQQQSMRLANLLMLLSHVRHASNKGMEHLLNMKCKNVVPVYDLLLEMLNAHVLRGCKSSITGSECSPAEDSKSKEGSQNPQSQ
# Retinoic acid receptor alpha (Homo sapiens), sequence (P10276 whole entry, looked up): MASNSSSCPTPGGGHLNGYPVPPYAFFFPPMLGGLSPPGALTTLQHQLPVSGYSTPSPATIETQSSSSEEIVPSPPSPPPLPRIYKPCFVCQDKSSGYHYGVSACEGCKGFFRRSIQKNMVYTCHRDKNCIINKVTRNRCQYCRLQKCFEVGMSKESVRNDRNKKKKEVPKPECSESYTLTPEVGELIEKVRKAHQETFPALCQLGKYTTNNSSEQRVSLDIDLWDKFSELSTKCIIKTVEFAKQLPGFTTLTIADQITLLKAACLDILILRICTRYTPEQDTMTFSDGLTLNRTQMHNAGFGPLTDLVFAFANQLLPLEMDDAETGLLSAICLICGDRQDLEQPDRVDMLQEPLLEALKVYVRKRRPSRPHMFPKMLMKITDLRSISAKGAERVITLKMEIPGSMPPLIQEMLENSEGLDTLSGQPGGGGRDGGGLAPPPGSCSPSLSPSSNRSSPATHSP
# PGR (gene 5241), sequence (P06401 whole entry, looked up): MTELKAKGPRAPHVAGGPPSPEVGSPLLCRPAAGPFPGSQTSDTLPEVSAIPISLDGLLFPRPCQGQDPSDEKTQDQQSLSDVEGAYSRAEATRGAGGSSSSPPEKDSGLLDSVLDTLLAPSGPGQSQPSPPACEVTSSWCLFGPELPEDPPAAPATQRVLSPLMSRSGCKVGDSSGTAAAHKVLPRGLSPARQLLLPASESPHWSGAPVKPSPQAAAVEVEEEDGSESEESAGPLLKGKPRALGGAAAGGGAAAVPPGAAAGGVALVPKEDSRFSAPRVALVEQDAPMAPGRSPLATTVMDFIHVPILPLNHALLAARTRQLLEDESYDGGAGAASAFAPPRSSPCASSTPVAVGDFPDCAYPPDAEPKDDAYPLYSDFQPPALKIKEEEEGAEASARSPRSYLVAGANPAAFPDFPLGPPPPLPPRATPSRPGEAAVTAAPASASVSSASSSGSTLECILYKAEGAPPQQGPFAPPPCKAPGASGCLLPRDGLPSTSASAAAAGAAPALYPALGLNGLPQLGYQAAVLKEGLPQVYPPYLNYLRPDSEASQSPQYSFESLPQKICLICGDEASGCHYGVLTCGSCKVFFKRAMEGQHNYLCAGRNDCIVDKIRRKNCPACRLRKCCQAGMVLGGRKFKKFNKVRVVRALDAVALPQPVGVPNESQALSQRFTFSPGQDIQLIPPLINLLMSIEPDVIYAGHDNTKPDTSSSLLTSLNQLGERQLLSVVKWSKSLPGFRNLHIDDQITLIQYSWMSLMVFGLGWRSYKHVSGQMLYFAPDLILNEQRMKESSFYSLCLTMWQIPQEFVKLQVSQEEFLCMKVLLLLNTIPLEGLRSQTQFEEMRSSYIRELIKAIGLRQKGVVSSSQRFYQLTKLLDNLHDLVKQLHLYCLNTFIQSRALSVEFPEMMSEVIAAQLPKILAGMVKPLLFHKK
# Androgen Receptor/SRC-1 Co-activator, AR (gene 367), sequence (P10275 whole entry, looked up, the tested form may be a part): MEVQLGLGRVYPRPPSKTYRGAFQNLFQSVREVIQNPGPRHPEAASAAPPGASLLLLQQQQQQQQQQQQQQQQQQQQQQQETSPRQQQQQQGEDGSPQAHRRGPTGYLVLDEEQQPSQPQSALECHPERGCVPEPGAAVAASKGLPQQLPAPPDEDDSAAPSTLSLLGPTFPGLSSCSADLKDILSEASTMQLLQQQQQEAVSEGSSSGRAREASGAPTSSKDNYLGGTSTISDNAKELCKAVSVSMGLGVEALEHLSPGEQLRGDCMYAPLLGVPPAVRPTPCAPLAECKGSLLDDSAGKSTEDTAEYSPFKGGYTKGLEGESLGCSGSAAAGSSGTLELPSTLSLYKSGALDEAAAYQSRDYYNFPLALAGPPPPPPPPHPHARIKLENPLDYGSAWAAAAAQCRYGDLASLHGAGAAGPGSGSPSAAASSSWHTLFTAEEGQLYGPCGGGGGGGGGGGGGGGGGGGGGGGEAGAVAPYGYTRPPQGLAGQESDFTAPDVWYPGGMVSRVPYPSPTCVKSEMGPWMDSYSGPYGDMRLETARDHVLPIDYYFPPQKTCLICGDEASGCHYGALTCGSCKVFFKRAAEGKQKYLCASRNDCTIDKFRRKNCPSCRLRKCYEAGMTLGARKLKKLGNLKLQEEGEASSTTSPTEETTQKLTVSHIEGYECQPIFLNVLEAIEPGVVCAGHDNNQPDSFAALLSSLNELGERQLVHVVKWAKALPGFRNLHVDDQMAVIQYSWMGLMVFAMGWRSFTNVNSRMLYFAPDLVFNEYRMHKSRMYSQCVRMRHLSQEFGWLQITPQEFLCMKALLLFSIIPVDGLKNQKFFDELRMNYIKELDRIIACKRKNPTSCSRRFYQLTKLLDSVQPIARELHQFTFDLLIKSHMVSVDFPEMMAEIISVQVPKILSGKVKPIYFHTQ
# T1 sequence (P03372 whole entry, looked up, the tested form may be a part): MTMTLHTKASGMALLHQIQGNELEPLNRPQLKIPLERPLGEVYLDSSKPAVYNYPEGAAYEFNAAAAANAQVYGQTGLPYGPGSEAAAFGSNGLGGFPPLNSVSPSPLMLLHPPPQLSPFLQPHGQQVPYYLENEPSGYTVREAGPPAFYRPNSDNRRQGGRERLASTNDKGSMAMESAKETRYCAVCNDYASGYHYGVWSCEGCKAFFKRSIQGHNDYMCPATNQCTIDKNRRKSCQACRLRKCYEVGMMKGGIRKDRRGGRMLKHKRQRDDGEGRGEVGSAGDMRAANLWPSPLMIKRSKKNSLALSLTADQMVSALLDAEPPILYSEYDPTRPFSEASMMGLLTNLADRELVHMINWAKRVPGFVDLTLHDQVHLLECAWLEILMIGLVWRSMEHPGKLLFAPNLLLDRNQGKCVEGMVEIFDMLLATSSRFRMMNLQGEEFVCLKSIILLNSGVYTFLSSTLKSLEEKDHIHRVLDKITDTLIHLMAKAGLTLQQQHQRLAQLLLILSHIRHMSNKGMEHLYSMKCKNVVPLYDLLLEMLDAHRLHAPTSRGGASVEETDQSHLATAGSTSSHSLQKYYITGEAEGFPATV
# T1 sequence (Q92731 whole entry, looked up, the tested form may be a part): as the sequence (Q92731 whole entry, looked up, the tested form may be a part) above
# Estrogen receptor (Homo sapiens), sequence (P03372 whole entry, looked up, the tested form may be a part): as the sequence (P03372 whole entry, looked up, the tested form may be a part) above
# human Peroxisome Proliferator-activated Receptor alpha (PPARa), PPARA (gene 5465), sequence (Q07869 whole entry, looked up): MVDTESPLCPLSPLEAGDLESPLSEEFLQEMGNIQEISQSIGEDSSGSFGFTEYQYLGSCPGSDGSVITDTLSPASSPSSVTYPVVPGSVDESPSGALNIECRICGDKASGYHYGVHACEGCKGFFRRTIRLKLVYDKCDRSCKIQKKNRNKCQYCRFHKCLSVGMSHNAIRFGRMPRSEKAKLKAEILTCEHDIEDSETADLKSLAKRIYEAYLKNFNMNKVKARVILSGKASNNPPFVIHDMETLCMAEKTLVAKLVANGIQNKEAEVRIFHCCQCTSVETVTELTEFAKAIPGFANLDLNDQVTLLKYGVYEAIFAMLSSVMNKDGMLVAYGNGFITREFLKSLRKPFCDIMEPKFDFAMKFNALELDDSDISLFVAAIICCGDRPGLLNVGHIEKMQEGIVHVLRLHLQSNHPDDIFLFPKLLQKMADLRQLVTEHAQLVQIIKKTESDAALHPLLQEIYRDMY
structure (smiles),measurement,setting,value
CCOP(=S)(OCC)Oc1ccc([N+](=O)[O-])cc1,outcome,[1],inactive
same,AC50,[2],14.6 µM (active)
CCCCOC(=O)c1ccccc1C(=O)O,outcome,[3],inactive
same,outcome,[4],inactive
same,outcome,[5],inactive
same,outcome,[6],inactive
CNC(=O)Oc1cccc2c1OC(C)(C)O2,outcome,[7],inactive
CCOP(=O)(NC(C)C)Oc1ccc(SC)c(C)c1 (stereo not given),outcome,[3],inactive
same,outcome,[4],inactive
same,outcome,[5],inactive
same,outcome,[6],inactive
Cc1nn(-c2cc(NS(C)(=O)=O)c(Cl)cc2Cl)c(=O)n1C(F)F,outcome,[3],inactive
same,outcome,[4],inactive
COc1ccc(C(=CC(=O)N2CCOCC2)c2ccc(Cl)cc2)cc1OC,outcome,[3],inactive
same,outcome,[4],inactive
same,outcome,[5],inactive
same,outcome,[6],inactive
CCc1cccc(CC)c1N(COC)C(=O)CCl,AC50,[3],32 µM (active)
same,outcome,[4],inactive
same,outcome,[8],inactive
CC(C)=CC1C(C(=O)OCN2C(=O)C3=C(CCCC3)C2=O)C1(C)C (stereo not given),AC50,[3],78.6 µM (active)
same,AC50,[4],77.5 µM (active)
CSc1nc(NC(C)C)nc(NC(C)C)n1,outcome,[7],inactive
same,outcome,[9],inactive
same,outcome,[8],inactive
same,outcome,[5],inactive
CCC(=O)Nc1ccc(Cl)c(Cl)c1,outcome,[3],inactive
same,outcome,[4],inactive
CCCOc1nn(C(=O)NS(=O)(=O)c2ccccc2C(=O)OC)c(=O)n1C,outcome,[3],inactive
same,outcome,[4],inactive
O=c1ccc(=O)[nH][nH]1,outcome,[3],inactive
same,outcome,[4],inactive
Nc1c(Cl)cc([N+](=O)[O-])cc1Cl,outcome,[7],inactive
same,outcome,[9],inactive
same,outcome,[3],inactive
same,outcome,[4],inactive
same,outcome,[8],inactive
same,outcome,[5],inactive
same,outcome,[6],inactive
FC(F)C(F)(F)OCC(Cn1cncn1)c1ccc(Cl)cc1Cl (stereo not given),outcome,[5],inactive
CCOP(=S)(OCC)OC(Cl)C(Cl)(Cl)Cl (stereo not given),AC50,[5],38.6 µM (active)
CNC(=O)ON=C(SC)C(=O)N(C)C,outcome,[7],inactive
same,outcome,[9],inactive
same,outcome,[3],inactive
same,outcome,[4],inactive
same,outcome,[8],inactive
same,outcome,[5],inactive
same,outcome,[6],inactive
same,outcome,[2],inactive
CCCCOC(=O)[C@@H](C)Oc1ccc(Oc2ccc(C#N)cc2F)cc1,outcome,[7],inactive
same,outcome,[9],inactive
same,outcome,[8],inactive
same,outcome,[5],inactive
N#CSCSC#N,AC50,[3],15.5 µM (active)
same,AC50,[4],18.2 µM (active)
same,outcome,[5],inactive
same,outcome,[6],inactive
COP(=O)(OC)C(O)C(Cl)(Cl)Cl (stereo not given),outcome,[6],inactive
CCC(CC)Nc1c([N+](=O)[O-])cc(C)c(C)c1[N+](=O)[O-],AC50,[5],12.6 µM (active)
same,outcome,[2],inactive
C[Si](Cn1cncn1)(c1ccc(F)cc1)c1ccc(F)cc1,outcome,[5],inactive
same,outcome,[2],inactive
CCNc1nc(Cl)nc(NC(C)(C)C#N)n1,outcome,[5],inactive
CCOP(=S)(OCC)SCCSCC,outcome,[5],inactive
same,outcome,[6],inactive
CN(C)NC(=O)CCC(=O)O,AC50,[5],50 µM (active)
Nc1nc(N)nc(NC2CC2)n1,outcome,[5],inactive
S=C1NCCN1,outcome,[6],inactive
CSC1=N[C@@](C)(c2ccccc2)C(=O)N1Nc1ccccc1,outcome,[5],inactive
CCOP(=S)(OCC)Oc1ccc2c(C)c(Cl)c(=O)oc2c1,AC50,[2],1.13 µM (active)
CCCCN(CC)c1c([N+](=O)[O-])cc(C(F)(F)F)cc1[N+](=O)[O-],outcome,[5],inactive
same,outcome,[6],inactive
same,outcome,[2],inactive
CNC(=O)ON=C(C)SC,outcome,[5],inactive
same,outcome,[2],inactive
CCCCSP(=O)(SCCCC)SCCCC,outcome,[5],inactive
CC(C)[C@H](C(=O)O[C@H](C#N)c1cccc(Oc2ccccc2)c1)c1ccc(Cl)cc1,outcome,[5],inactive
C#CCC1=C(C)C(OC(=O)C2C(C=C(C)C)C2(C)C)CC1=O (stereo not given),outcome,[5],inactive
CCOP(=S)(OCC)Oc1cc(C)nc(C(C)C)n1,outcome,[2],inactive
C#CC(C)(C)NC(=O)c1cc(Cl)cc(Cl)c1,outcome,[6],inactive
CN(C)[C@@H]1C(=O)C(C(N)=O)=C(O)[C@@]2(O)C(=O)C3=C(O)c4c(O)cccc4[C@@](C)(O)[C@H]3[C@H](O)[C@@H]12,AC50,[10],14.1 µM (active)
COc1cccc(C(=O)NN(C(=O)c2cc(C)cc(C)c2)C(C)(C)C)c1C,outcome,[5],inactive
same,outcome,[6],inactive
CC1(C(=O)Nc2ccc(O)c(Cl)c2Cl)CCCCC1,AC50,[5],22.2 µM (active)
same,outcome,[2],inactive
CSc1nnc(C(C)(C)C)c(=O)n1N,outcome,[5],inactive
same,outcome,[6],inactive
CCOC(=O)CC(SP(=O)(OC)OC)C(=O)OCC (stereo not given),outcome,[5],inactive
same,outcome,[6],inactive
same,outcome,[2],inactive
CC(C)N(C(=O)SCC(Cl)=C(Cl)Cl)C(C)C,outcome,[5],inactive
same,outcome,[6],inactive
CCC(=NOC/C=C/Cl)C1=C(O)CC(C2CCOCC2)CC1=O (stereo not given),outcome,[5],inactive
CCOP(=O)(OCC)Oc1cc(C)nc(C(C)C)n1,outcome,[5],inactive
same,outcome,[2],inactive
CC(C1CC1)C(O)(Cn1cncn1)c1ccc(Cl)cc1 (stereo not given),AC50,[5],29.6 µM (active)
same,outcome,[6],inactive
same,outcome,[2],inactive
CCCOCC(=Nc1ccc(Cl)cc1C(F)(F)F)n1ccnc1,outcome,[5],inactive
same,outcome,[2],inactive
CCCSP(=O)(OCC)Oc1ccc(Br)cc1Cl (stereo not given),AC50,[5],29.8 µM (active)
same,AC50,[2],25 µM (active)
CC1=NNC(=O)N(/N=C/c2cccnc2)C1,outcome,[5],inactive
same,outcome,[6],inactive
CNc1cnn(-c2cccc(C(F)(F)F)c2)c(=O)c1Cl,outcome,[5],inactive
same,outcome,[6],inactive
same,outcome,[2],inactive
CCc1cccc(C)c1N(C(=O)CCl)C(C)COC (stereo not given),outcome,[5],inactive
same,outcome,[6],inactive
Cc1ccn2nc(S(=O)(=O)Nc3c(F)cccc3F)nc2n1,outcome,[5],inactive
